Experimental data taken from PubChem BioAssay (NCI).
About 83,000 compounds went through this panel and 20% of them were active in at least one assay; those are over-represented in the sample as a whole.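 Values shown are percent growth following 48 h exposure of cells in 96-well plates to a single concentration of compound; below 10 was considered active.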 Values without a mark were called inactive. Calls of active or inactive are those of the source.

How the values were obtained:
Test in all cases: NCI-60 one-dose screen, 48 h (100 = growth as untreated, 0 = no growth, -100 = all killed)
Conditions in all cases: 10 µM unless noted
[1] = tested on: EKVX NSCLC
[2] = tested on: SN12C renal
[3] = tested on: UO-31 renal
[4] = tested on: TK-10 renal
[5] = tested on: ACHN renal
[6] = tested on: CAKI-1 renal
[7] = tested on: CCRF-CEM leukemia
[8] = tested on: MOLT-4 leukemia
[9] = tested on: A498 renal

COc1ccc(C2=NC(=O)NC2c2ccc(OC)cc2)cc1 (stereo unspecified)
growth [1]: 75.9%
growth [2]: 71%
growth [3]: 61%
growth [4]: 87.6%
growth [5]: 83.2%
growth [6]: 50.6%
growth [7]: 68.3%
growth [8]: 65.8%

O=C1CSC(c2ccccc2Cl)N1c1nnc(Cn2cnnc2)o1 (stereo unspecified)
growth [1]: 60.7%
growth [2]: 82%
growth [3]: 66.4%
growth [4]: 91.1%
growth [5]: 73.6%
growth [9]: 75.5%
growth [7]: 43.4%
growth [8]: 20.2%

Cc1cc2c(F)c(Oc3ncnc(Nc4ccc(N5C[C@@H](C)N[C@@H](C)C5)cc4)c3C#N)cc(F)c2[nH]1
growth [1]: 78.7%
growth [3]: 70%
growth [4]: 70.9%
growth [5]: -12.2% (active)
growth [6]: 40.3%
growth [9]: 15.6%
growth [7]: 7.66% (active)
growth [8]: -15.9% (active)

C=C(Cl)COC(=O)C(C)(C)O
growth [2]: 107%
growth [3]: 92.7%
growth [4]: 89.5%
growth [5]: 105%
growth [6]: 94.6%
growth [9]: 94.1%
growth [7]: 92.6%
growth [8]: 97.1%

O=C1C2=C(CCN(Cc3ccccc3)C2)N2CCN=C2N1Cc1ccc(C(F)(F)F)cc1
growth [1]: 20.6%
growth [2]: 23.1%
growth [3]: 25.4%
growth [4]: 37.7%
growth [5]: 31.3%
growth [6]: 28.6%
growth [9]: -0.0454% (active)
growth [7]: 52.6%
growth [8]: 59.8%

COc1ccc(NC(=O)c2cccc(-c3cc(=O)c4c(O)c(OC)c(OC)cc4o3)c2)cc1
growth [2]: 84.3%
growth [3]: 93.4%
growth [4]: 105%
growth [5]: 83.6%
growth [6]: 93.6%
growth [9]: 83.8%
growth [7]: 84%
growth [8]: 103%

O=C(Nc1ccccc1Cl)OCCN1CCOCC1
growth [1]: 104%
growth [2]: 98%
growth [3]: 92.4%
growth [4]: 92.8%
growth [9]: 129%
growth [7]: 86%
growth [8]: 92.3%
